Out of some 330,000 compounds screened, about 4,200 (1.3%) were called active. Inconclusive results (about 6%) are left out. This is one part of a sample in which actives are shown more often than they occur. The call rests on the fitted dose curve; in most records, active means well fitted activation curve with a large enough effect; inconclusive means small, poorly fitted or top-dose-only effect; inactive means no such curve, though single readings can be large or run the other way.
Potency means the concentration at half of the fitted maximal effect.

This assay can be described thus: qHTS screen for small molecules that induce genotoxicity in human embryonic kidney (HEK293T) cells expressing luciferase-tagged ELG1. Further: nearly all actives have a fitted effect of over 60% in size. On activity change, positive = activation: % of control where 0% means no effect. The conditions noted are these: HEK293T ELG1-luciferase reporter, luminescence, 16 h; series mostly up to 46 µM; activity change, positive = activation: at the top concentration. From the text: NIH Molecular Libraries Probe Production Network [MLPCN] NIH Chemical Genomics Center [NCGC] MLPCN Grant: 1 R03 MH092164-01 Assay Provider: Kyungjae Myung, NHGRI, NIH Keywords: MLPCN, qHTS, NCGC, genotoxicity, cancer Assay Overview: Cancer cells divide rapidly compared to normal cells in the body. During cell division, cancer cells need to duplicate their genome by DNA replication. The failure of genome duplication leads to cancer cells' death. Therefore, inhibitors of DNA replication could specifically kill cancer cells. Based on this concept, many chemotherapeutic agents were developed and have been used to treat cancer patients. However, there are a limited number of agents available in the clinical setting, and some of those that do exist have low efficacy and severe side effects. Therefore, if we can find the compounds that effectively block DNA replication either by directly damaging DNA or by inhibiting other cellular mechanisms, the options for cancer treatment will be broadened. With this in mind, we developed a quantitative high-throughput ELG1-luciferase reporter gene assay. Since the level of human ELG1 protein is enhanced in response to genetic stresses, increases in luciferase activity can be used to identify compounds that cause genetic stress.
Assay Protocol Summary: For genotoxicity screening, 2,000 cells in 5 uL/well were dispensed into white, solid-bottom 1536-well plates using a solenoid-based dispenser. Following transfer of 23 nL compound or DMSO vehicle by a pin tool, the plates were incubated 16 hr at 37 °C and 5% CO2. 5 ul ONE-Glo (Promega) was then added to each plate and following a 30 min incubation at room temperature, luciferase activity was quantified on a ViewLux CCD-based plate reader.
For orientation: In qHTS, concentration-response curves come from the screen itself.
As for `CN(C)C(=O)Oc1ccc2c(c1)O/C(=C\c1ccccc1)C2=O`, the Potency is 20.6 µM (active).

In the case of `CCOC(=O)c1c(-c2ccccc2)oc2ccc(OC(=O)N(C)C)cc12`, the “activity change, positive = activation” value is -10.6% (inactive).

For `O=C(OCC(=O)c1cccs1)C1=COCCO1`, the Potency is 18.4 µM (active).

Consider `CN(C)C(=O)Oc1ccc(OCc2cccc[n+]2C)cc1`, for which the “activity change, positive = activation” value was -2.07% (inactive).

`c1cc2c(cc1C1OCC3C(c4ccc5c(c4)OCO5)OCC13)OCO2` (stereo not given): the “activity change, positive = activation” value was -2.92% (inactive).

For `CC[C@H]1CN2CCc3cc(OC)c(OC)cc3[C@@H]2C[C@@H]1C[C@H]1NCCc2cc(OC)c(OC)cc21`, the “activity change, positive = activation” value is -16.4% (inactive).

Turning to `CC[N+](C)(CC)CCC[n+]1c(-c2ccccc2)c2cc(N)ccc2c2ccc(N)cc21`, the “activity change, positive = activation” value is -41.2% (inactive).

As to `COc1ccc(C2CC(c3cccs3)=NN2c2nc(C)c(C(C)=O)s2)cc1OC` (stereo not given), the Potency was 20.6 µM (active).

Consider `COC(=O)[C@@H]1C(OC(=O)c2ccccc2)CC2CCC1N2C` (stereo not given in full), for which the “activity change, positive = activation” value was -3.24% (inactive).

With `CCC(=O)c1ccc(OCC(=O)N2CCN(CC(=O)Nc3ccc(C)cc3)CC2)cc1`, the “activity change, positive = activation” value was -1% (inactive).

As to `COC1=CC=C2[C@H]3Cc4ccc(OC)c5c4[C@@]2(CCN3C)C1O5` (stereo not given in full), the “activity change, positive = activation” value was -0.142% (inactive).

With `O=C(/C=C/c1cccs1)c1cc(Cl)ccc1OC(=O)N1CCOCC1`, the “activity change, positive = activation” value is -27.3% (inactive).

As for `O=C(OCCN1CCOCC1)C1(c2ccccc2)CCCC1`, the “activity change, positive = activation” value was -5.98% (inactive).

Regarding `C[C@]12CC[C@H](O)CC1=C([N+](=O)[O-])CC1C2CC[C@@]2(C)C1CC[C@@H]2O` (stereo not given in full), the “activity change, positive = activation” value was 0.441% (inactive).

As to `Oc1ccc2c3c1OC1[C@H](O)CC[C@@]4(O)[C@@H](C2)N(CC2CC2)CC[C@]314` (stereo not given in full), the Potency entry is “inactive”.

Source of the values: PubChem BioAssay AID504466 (National Center for Advancing Translational Sciences (NCATS), 2011).
